Assay outcomes deposited in PubChem by The Scripps Research Institute Molecular Screening Center.
PLC-gamma1 inh: inhibitors of human phospholipase C gamma1; P19174; purified PLC-gamma1, fluorogenic substrate, fluorescence; inhibition, % at 12.2 µM; 370,000 compounds, 0.84% hits; AID 720700; in the data active = inhibition above about 9.5%
ADAM17 inh: ADAM17 inhibition, QFRET primary screen; P78536; recombinant ADAM17, EDANS/DABCYL FRET peptide cleavage; inhibition, % at 6.95 µM; 370,000 compounds, 0.83% hits; AID 720648;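 active = inhibition above the mean of compounds lying between control limits plus 3 SD, set per campaign, cut at about 8.5% in these data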;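 also: 0% = DMSO-only wells as the low control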
ADAM10 inh: ADAM10 inhibition, QFRET primary screen. O14672. recombinant ADAM10, EDANS/DABCYL FRET peptide cleavage, 3 h. inhibition, % at 7 µM. 370,000 compounds, 0.62% hits;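 active = inhibition above a per-campaign cutoff equal to the mean of compounds falling between control-based bounds plus 3 SD, cut at about 20% in these data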;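 also: 0% = DMSO wells while the 100% control is not disclosed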
PLC-beta3 inh: inhibitors of human phospholipase C beta3 | inhibition, % at 12.2 µM | 370,000 compounds, 0.18% hits | AID 720704 | Purified PLC-beta3, fluorogenic substrate, fluorescence; in the data active = inhibition above about 11%;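 also: 0% = median of compound wells on plate and 100% = full blocker control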
KLK7 zymogen act: proKLK7 (human) activation, primary screen | P49862 | purified proKLK7, EDANS-DABCYL substrate fluorescence; 100% is mature enzyme control, 0% vehicle | activation, % at 7 µM | 370,000 compounds, 0.9% hits | AID 652039;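 active = activation above the mean of all tested compounds plus 3 SD, computed per campaign excluding outliers beyond control limits, cut at about 13% in these data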
HGIII-sPLA2 inh: Inhibits HGIII-sPLA2 liposome hydrolysis, primary screen | 370,000 compounds, 0.56% hits | Q9NZ20 | QFRET BODIPY PC-A2 liposome hydrolysis, fluorescence | AID 743126 | inhibition, % at 12.2 µM;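 active = inhibition above mean plus 3 SD of compounds lying within the high and low control bounds, cut at about 19% in these data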;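 also: 0% = median of test compound wells and 100% = no enzyme DMSO wells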
hGIII sPLA2 conf: human GIII-sPLA2 inhibition, confirmation; shares compounds with HGIII-sPLA2 inh; inhibition, % at 12.2 µM; recombinant hGIII-sPLA2, BODIPY PC-A2 QFRET fluorescence; AID 743280; 2,000 compounds, 34% hits;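 active = mean inhibition across triplicates above the hit cutoff set in the earlier primary screen, cut at about 19% in these data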;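 also: 0% = enzyme with DMSO and 100% = DMSO wells lacking enzyme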
535nm interf: optically interferes with 535nm fluorescence in sPLA2 counter-screen | shares compounds with HGIII-sPLA2 inh | BODIPY FL product fluorescence interference, QFRET | inhibition, % at 12.2 µM | 2,000 compounds, 8.5% hits | AID 743282;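 active = average inhibition above the solvent-only control mean plus 3 SD, cut at about 6% in these data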;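 also: 0% = DMSO with substrate plus product and 100% = DMSO with substrate alone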
535nm interf DR: interferes with 535nm fluorescence in dose response counter-screen; shares compounds with HGIII-sPLA2 inh; BODIPY FL product fluorescence interference, cell-free; IC50, µM; 240 tested, under 10 active;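 active = IC50 at or below 10 µM; inactive = IC50 above 10 µM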
Starred values were filed as active, the others as inactive; i = inactive; x = no result shown. Only some compounds are listed: those with a hit (about 3.4% of all), similar ones and a draw of the others.

SMILES | PLC-gamma1 inh | ADAM17 inh | ADAM10 inh | PLC-beta3 inh | KLK7 zymogen act | HGIII-sPLA2 inh | hGIII sPLA2 conf | 535nm interf | others
CC(C)c1ccccc1NC(=S)NCC1(N(C)C)CCCCC1 | 2 | 1 | -12 | -2 | -1 | 20* | 26* | -8
O=C(NCC1CCCO1)c1cc(-c2ccncc2)nc2ccccc12 (centres undefined) | -5 | -8 | -8 | -13 | -1 | 5 | x | x
CCC(CC)COC(=O)C1=C(C)NC(=O)NC1c1ccc(N(C)C)cc1 (centres undefined) | -1 | -4 | -4 | -19 | -1 | 24* | 23* | -7
COc1ccc(N2CCN(C(=S)Nc3cc(C)ccc3C)CC2)cc1 | 2 | -1 | -9 | -1 | -1 | 21* | 15 | -6
Cc1ccc(C)c(NC(=O)NNC(=O)c2cc3ccccc3cc2O)c1 | -86 | -2 | 4 | -140 | -4 | 22* | 22* | 3
S=c1[nH]nc(-c2ccc(Cl)cc2)n1/N=C/C=C/c1ccco1 | -5 | -3 | -6 | -14 | 0 | 25* | 30* | 3
COc1cccc(/C=N/NC(=O)C(=O)N2CCCCCC2)c1OC | -2 | -1 | 4 | -6 | 1 | 5 | x | x
COc1ccccc1N1CCN(S(=O)(=O)CCNC(=O)C2CCCCC2)CC1 | 0 | -1 | -4 | -7 | 1 | -3 | x | x
COC(=O)C1=C(C)N(Cc2ccccc2C(F)(F)F)C(=NCc2ccc3c(c2)OCO3)NC1c1cccc(F)c1 (centres undefined) | 1 | 0 | -1 | 1 | 0 | -5 | x | x
Cc1ccc2nc(-c3ccc(SCC(=O)N4CCc5ccccc54)nc3)[nH]c2c1 | -5 | 0 | -20 | -6 | -6 | -4 | x | x
CCOC(=O)N1CCN(C(=O)C[C@H]2C[C@@]3(C(=O)OC)C(=C[C@H](C(C)(C)C)O[C@@H]3C)N(Cc3ccc4c(c3)OCO4)C2=O)CC1 | 2 | 1 | 3 | 5 | 0 | -4 | x | x
CCOC(=O)C1CCCN(S(=O)(=O)c2ccc3c4c(cccc24)C(=O)N3CC)C1 (centres undefined) | i | -254 | i | i | -17 | 1 | x | x
CNc1nc(N)nc(OC(C(F)(F)F)C(F)(F)F)n1 | 0 | -6 | -5 | -3 | 0 | 7 | x | x
COc1ccc2c(c1)CCC/C2=N\NC(=O)c1ccoc1C | -1 | -3 | -5 | -5 | -1 | 21* | 12 | -5
COc1cc([N+](=O)[O-])c(OC)cc1SCc1n[nH]c(=S)n1-c1ccc(F)cc1 | 0 | 0 | 9 | -5 | 0 | 22* | 36* | 6
COc1ccc(NC(=S)N2CCN(c3ccc4c(c3)C3CCN(C(=O)OCc5ccccc5)C4C3)CC2)c(OC)c1 (centres undefined) | 1 | 4 | -1 | 3 | 0 | 25* | 5 | -22
COc1ccc(Cl)c(OC)c1C(=O)NC(=O)Nc1nc(C)nc(C)n1 | 5 | -7 | -12 | -6 | 0 | 7 | x | x
Cn1c(CSCc2ccc(Cl)cc2)n[nH]c1=S | -1 | -2 | -11 | -1 | -1 | 20* | 18 | -3
COc1ccc(CCC(=O)Nc2cc(Cl)ccc2OC)cc1 | 0 | -2 | -1 | 2 | 0 | 1 | x | x
O=C(NCc1ccccc1)N1CCNCC1 | 0 | -7 | -7 | -2 | 0 | 22* | 1 | -7
S=c1[nH]nc(-c2ccco2)n1/N=C/c1cccs1 | 2 | 5 | 5 | 0 | 0 | 20* | 23* | -4
O=C(NNC(=S)NCc1ccccc1)c1ccccc1OC(F)F | -2 | 4 | 6 | -1 | 0 | 20* | 31* | 3 | 535nm interf DR=>122
COc1ccc(CNC(C)CCc2ccccc2)cc1 (centres undefined) | 2 | -4 | 1 | 4 | 0 | 20* | 9 | -16
COc1ccc(-n2c(Cc3cccn3C)nnc2SCC(=O)Nc2ccccc2)cc1 | -2 | -2 | -4 | -2 | 0 | -30 | x | x
Cn1c(=O)c2cc(NC(=O)Nc3cccnc3)ccc2n1Cc1ccc(Cl)cc1 | -265 | -427 | i | -386 | 6 | -5 | x | x
SMILES | PLC-gamma1 inh | ADAM17 inh | ADAM10 inh | PLC-beta3 inh | KLK7 zymogen act | HGIII-sPLA2 inh | hGIII sPLA2 conf | 535nm interf | others
Cc1ccc2[nH]c(-c3cccc(N)c3)cc2c1 | -25 | -6 | -3 | -26 | 0 | 25* | 4 | 4
Fc1ccccc1-c1nc(NCc2ccco2)c2ccccc2n1 | 1 | 0 | 5 | -1 | 0 | -18 | x | x
N#Cc1c2c(c[nH]c1=O)CCN2Cc1ccccc1 | -9 | -15 | -13 | -14 | 0 | 20* | 3 | -10
CN1CCc2ccccc2CC1=O | 6 | 5 | -12 | -3 | 0 | 20* | -1 | -5
CNC(=S)NN=C(C)c1ccc(OC)cc1O | -1 | 2 | 3 | 1 | 0 | 27* | 31* | 4 | 535nm interf DR=>122
CCOc1ccc(NC(=O)c2ccc3c(c2)S(=O)(=O)N=C2CCCCCN23)cc1 | 0 | -6 | -11 | -2 | -43 | 19* | 0 | -4
Cc1ccc(-n2[nH]c(C)c(C=Nc3ccc(S(=O)(=O)N4CCOCC4)cc3)c2=O)c(C)c1 | 1 | -1 | 0 | 1 | 0 | 22* | 8 | -12
S=C1NCN(C2CCCCC2)CN1CCc1ccccc1 | -1 | -6 | -8 | -2 | 0 | 22* | 20* | -9
Cc1cccc(NC(=O)c2cccc(NC3=NC4CS(=O)(=O)CC4S3)c2)c1 (centres undefined) | 0 | 1 | -1 | 3 | -1 | 3 | x | x
CCCCC(=O)NC(c1ccc(Cl)cc1Cl)c1ccc2cccnc2c1O (centres undefined) | -15 | 1 | -1 | -13 | 0 | 21* | 30* | -3
CCCCS(=O)(=O)N1CCCc2nc(-c3ccc(OC)cc3)ccc21 | -26 | -29 | -114 | -34 | 1 | -2 | x | x
O=C(COc1ccccc1O)NCCN1CCOCC1 | 6 | -4 | -9 | -9 | 0 | 20* | 12 | -2
COc1ccc(NS(=O)(=O)c2cccc(C(=O)N/N=C(/C)c3ccc(-n4ccnc4)cc3)c2)cc1 | -3 | -3 | -16 | -7 | -1 | 4 | x | x
Cc1ccc(C(=O)Nc2cccc(C(=O)O)c2)cc1S(=O)(=O)N1CCOCC1 | 0 | -4 | -5 | 0 | -1 | 4 | x | x
COc1ccc(Cc2noc(-c3ccc([N+](=O)[O-])cc3)n2)cc1OC | 1 | -5 | 1 | -9 | 0 | 21* | 1 | -7
Cc1cn2nc(N)c3ccccc3c2n1 | -141 | -106 | -370 | -192 | 1 | -5 | x | x
CCCCC(=O)NC(c1cccs1)c1cc(Cl)c2cccnc2c1O (centres undefined) | -23 | -1 | 0 | -18 | 0 | 24* | 32* | 0 | 535nm interf DR=>122
Oc1ccc(Br)cc1-c1nc2cnccn2c1NC1CCCCC1 | i | -46 | -119 | i | -15 | -3 | x | x
Cc1cccc(N2CCN(S(=O)(=O)c3c(C)noc3/C=C/N(C)C)CC2)c1C | -3 | -5 | 4 | -11 | 0 | 27* | 24* | -5
Cc1c(Cl)c(C(=O)NNC(=S)NCc2ccco2)nn1C | 0 | -6 | 7 | 0 | 0 | 35* | 41* | -2 | 535nm interf DR=>122
